Assay results reported in PubChem BioAssay (Tox21).
A number with no mark means an inactive call. Inconclusive results are not listed. Where a call stands in place of a potency, no number is given. Activity calls are given as the source filed them. Calls follow the shape of the dose curve; as a rule, active = well fitted curve in the direction sought with a large enough effect in the repeat runs; inconclusive = weak or mixed curves; inactive = no such curve, though single readings can be large; an effect the other way counts as inactive or inconclusive.

Key:
[1] = A CellTox Green Cytotoxicity Assay to monitor cytotoxicity in HepG2 cells - 0 hour (AID 1224882); also: nearly all actives have a fitted effect of over 35% in size
Method in brief: (§1)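 Real-time cytotoxicity: fluorescence of a cell-impermeant cyanine dye binding DNA of dead HepG2 cells, measured repeatedly (0–40 h) during compound exposure at 37 C. Cells seeded 600/well with reagent, dosed after 5 h.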

[2] = A CellTox Green Cytotoxicity Assay to monitor cytotoxicity in HepG2 cells - 32 hour (AID 1224883); also: nearly all actives have a fitted effect of over 50% in size; also: potency is read from the fitted curve at half-maximal effect
Method in brief: as §1

[3] = A CellTox Green Cytotoxicity Assay to monitor cytotoxicity in HEK293 cells - 8 hour (AID 1224884); also: nearly all actives have a fitted effect of over 35% in size
Method in brief: (§2)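 Fluorescence from a DNA-binding dye excluded by viable cells was measured repeatedly in the same HEK293 wells (600 cells/well) during continuous compound exposure at 37 C. Each assay gives one read point: 0, 8, 16, 24, 32 or 40 h.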

[4] = qHTS RealTime-Glo MT Cell Viability Assay in HepG2 cells - 16 hour (AID 1224885); also: nearly all actives have a fitted effect of over 50% in size
Method in brief: (§3)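 Tox21 10K library screened in qHTS format on HepG2 cells carrying RealTime-Glo reagents. Compounds were added after a 5 h preincubation, and the luminescent signal from continuous culture was measured repeatedly during 40 h treatment.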

[5] = qHTS RealTime-Glo MT Cell Viability Assay in HEK293 cells - 24 hour (AID 1224886); also: top concentration of the series differs between compounds; nearly all actives have a fitted effect of over 50% in size
Method in brief: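 Luminescence generated by NanoLuc from substrate produced by living HEK293 cells served as the viability signal. Each value reflects the reading at its stated time point during continuous 40 h compound exposure at 37 C.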

[6] = qHTS RealTime-Glo MT Cell Viability Assay in HEK293 cells - 8 hour (AID 1224887); also: top concentration of the series differs between compounds; nearly all actives have a fitted effect of over 50% in size
Method in brief: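 Luminescence, which tracks viable cell number through reduction of the prosubstrate to a NanoLuc substrate, was read over continuous 37 C culture. Cells (600/well) were premixed with reagent and rested 5 h before 23 nL of compound in DMSO was pinned.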

[7] = A CellTox Green Cytotoxicity Assay to monitor cytotoxicity in HEK293 cells - 16 hour (AID 1224888); also: nearly all actives have a fitted effect of over 35% in size
Method in brief: as §2

[8] = qHTS RealTime-Glo MT Cell Viability Assay in HepG2 cells - 0 hour (AID 1224889); also: nearly all actives have a fitted effect of over 50% in size
Method in brief: as §3

[9] = A CellTox Green Cytotoxicity Assay to monitor cytotoxicity in HepG2 cells - 8 hour (AID 1224890); also: nearly all actives have a fitted effect of over 45% in size
Method in brief: as §1

[10] = qHTS assay to identify small molecule antagonists of the estrogen receptor alpha (ER-alpha) signaling pathway using the BG1 cell line in the presence of 0.1 nM 17-beta-estradiol - cell viability counter screen (AID 1259241); also: nearly all actives have a fitted effect of over 40% in size
Method in brief: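 CellTiter-Fluor read (30 min, 37C) on ER-alpha/ERE-luc VM7Luc4E2 cells; 22 hr compound treatment; agonist 0.1 nM E2 final; same-well multiplex.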

## CCO[C@H](Cc1ccc(OCCc2ccc(OS(C)(=O)=O)cc2)cc1)C(=O)O
[1]
  Potency: inactive
[2]
  Potency: inactive
[3]
  Potency: inactive
[4]
  Potency: inactive
[5]
  Potency: inactive
[6]
  Potency: inactive
[7]
  Potency: inactive
[8]
  Potency: inactive
[9]
  Potency: inactive
[10]
  Potency: inactive

## CC(CSC(=O)c1ccccc1)C(=O)N1C[C@@H](Sc2ccccc2)C[C@H]1C(=O)O (stereo partly specified)
[1]
  cytotoxicity: 5.13% [at 15.8 µM]
[2]
  cytotoxicity increase: -3.06% [at 15.8 µM]
[3]
  cytotoxicity increase: 0.0018% [at 15.8 µM]
[4]
  activity change, negative = cytotoxic: 2.9% [at 15.8 µM]
[5]
  activity change, negative = cytotoxicity: -5.81% [at 15.8 µM]
[6]
  activity change, negative = cytotoxicity: -4.84% [at 15.8 µM]
[7]
  activity change: -0.144% [at 15.8 µM, stronger effect = higher value]
[8]
  activity change, negative = cytotoxicity: -0.48% [at 15.8 µM]

## CCCCC(CC)COC(=O)COc1ccc(Cl)cc1Cl (stereo unspecified)
[1]
  Potency: inactive
[2]
  Potency: inactive
[3]
  Potency: inactive
[4]
  Potency: inactive
[5]
  Potency: inactive
[6]
  Potency: inactive
[7]
  Potency: inactive
[8]
  Potency: inactive
[9]
  Potency: inactive

## CN(C)CCOC(c1ccccc1)c1ccc(Br)cc1 (stereo unspecified)
[1]
  Potency: inactive
[2]
  Potency: 23.9 µM (active)
[3]
  Potency: inactive
[4]
  Potency: inactive
[5]
  Potency: inactive
[6]
  Potency: inactive
[7]
  Potency: inactive
[8]
  Potency: inactive
[9]
  Potency: inactive
[10]
  Potency: inactive

## CC1=CCCC(C)(C)C12CCC(C)O2 (stereo unspecified)
[1]
  Potency: inactive
[2]
  Potency: inactive
[3]
  Potency: inactive
[4]
  Potency: inactive
[5]
  Potency: inactive
[6]
  Potency: inactive
[7]
  Potency: inactive
[8]
  Potency: inactive
[9]
  Potency: inactive

## Nc1cc(C(=O)O)c(O)c(S(=O)(=O)O)c1
[1]
  Potency: inactive
[2]
  Potency: inactive
[3]
  Potency: inactive
[4]
  Potency: inactive
[5]
  Potency: inactive
[6]
  Potency: inactive
[7]
  Potency: inactive
[8]
  Potency: inactive
[9]
  Potency: inactive
[10]
  Potency: inactive

## CCCCCCCC/C=C\CCCCCCCC(=O)OCC
[1]
  Potency: inactive
[2]
  Potency: inactive
[3]
  Potency: inactive
[4]
  Potency: inactive
[5]
  Potency: inactive
[6]
  Potency: inactive
[7]
  Potency: inactive
[8]
  Potency: inactive
[9]
  Potency: inactive

## CCN(CC)c1ccc(C(=C2C=CC(=[N+](CC)CC)C=C2)c2cc(S(=O)(=O)O)ccc2S(=O)(=O)[O-])cc1
[1]
  Potency: inactive
[2]
  Potency: inactive
[3]
  Potency: inactive
[4]
  Potency: inactive
[5]
  Potency: inactive
[6]
  Potency: inactive
[7]
  Potency: inactive
[8]
  Potency: inactive
[9]
  Potency: inactive

## O=C(O)C1(C(=O)O)CCC1.[NH2-].[NH2-].[Pt+2]
[1]
  Potency: inactive
[2]
  Potency: inactive
[3]
  Potency: inactive
[4]
  Potency: inactive
[5]
  Potency: inactive
[6]
  Potency: inactive
[7]
  Potency: inactive
[8]
  Potency: inactive
[9]
  Potency: inactive

## CCOc1ccc(N=Nc2ccc(/C=C/c3ccc(N=Nc4ccc(OCC)cc4)cc3S(=O)(=O)O)c(S(=O)(=O)O)c2)cc1
[1]
  Potency: inactive
[2]
  Potency: inactive
[3]
  Potency: inactive
[4]
  Potency: inactive
[5]
  Potency: inactive
[6]
  Potency: inactive
[7]
  Potency: inactive
[8]
  Potency: inactive
[9]
  Potency: inactive

## CCCCOC(=O)CCCCCCCC(=O)OCCCC
[1]
  Potency: inactive
[2]
  Potency: inactive
[3]
  Potency: inactive
[4]
  Potency: inactive
[5]
  Potency: inactive
[6]
  Potency: inactive
[7]
  Potency: inactive
[8]
  Potency: inactive
[9]
  Potency: inactive
[10]
  Potency: inactive

## NCC(=O)O
[1]
  cytotoxicity: 6.15% [at 15.8 µM]
[2]
  cytotoxicity increase: 1.6% [at 15.8 µM]
[3]
  cytotoxicity increase: 12.2% [at 15.8 µM]
[4]
  activity change, negative = cytotoxic: 8.2% [at 15.8 µM]
[5]
  activity change, negative = cytotoxicity: 3.07% [at 15.8 µM]
[6]
  activity change, negative = cytotoxicity: 10.2% [at 15.8 µM]
[7]
  activity change: -1.23% [at 15.8 µM, stronger effect = higher value]
[8]
  activity change, negative = cytotoxicity: 5.3% [at 15.8 µM]
[9]
  cytotoxicity increase: 1.21% [at 15.8 µM]

## c1cc(CCCc2ccncc2)ccn1
[1]
  Potency: inactive
[2]
  Potency: inactive
[3]
  Potency: inactive
[4]
  Potency: inactive
[5]
  Potency: inactive
[6]
  Potency: inactive
[7]
  Potency: inactive
[8]
  Potency: inactive
[9]
  Potency: inactive
[10]
  Potency: inactive

## NCC(=O)CCC(=O)O
[1]
  Potency: inactive
[2]
  Potency: inactive
[3]
  Potency: inactive
[4]
  Potency: inactive
[5]
  Potency: inactive
[6]
  Potency: inactive
[7]
  Potency: inactive
[8]
  Potency: inactive
[9]
  Potency: inactive
[10]
  Potency: inactive

## COC(=O)c1ccc(I)cc1S(=O)(=O)NC(=O)Nc1nc(C)nc(OC)n1
[1]
  Potency: inactive
[2]
  Potency: inactive
[3]
  Potency: inactive
[4]
  Potency: inactive
[5]
  Potency: inactive
[6]
  Potency: inactive
[7]
  Potency: inactive
[8]
  Potency: inactive
[9]
  Potency: inactive
[10]
  Potency: inactive

## CCCCCCCC#N
[1]
  Potency: inactive
[2]
  Potency: inactive
[3]
  Potency: inactive
[4]
  Potency: inactive
[5]
  Potency: inactive
[6]
  Potency: inactive
[7]
  Potency: inactive
[8]
  Potency: inactive
[9]
  Potency: inactive
[10]
  Potency: inactive

## O=S(c1cc(Cl)cc(Cl)c1O)c1cc(Cl)cc(Cl)c1O
[1]
  Potency: inactive
[2]
  Potency: inactive
[3]
  Potency: inactive
[4]
  Potency: inactive
[5]
  Potency: inactive
[6]
  Potency: inactive
[7]
  Potency: inactive
[8]
  Potency: inactive
[9]
  Potency: inactive
[10]
  Potency: inactive

## O=C(OCCc1ccccc1)c1ccccc1
[1]
  Potency: inactive
[2]
  Potency: inactive
[3]
  Potency: inactive
[4]
  Potency: inactive
[5]
  Potency: inactive
[6]
  Potency: inactive
[7]
  Potency: inactive
[8]
  Potency: inactive
[9]
  Potency: inactive
[10]
  Potency: inactive

## CC(=O)[O][Al]
[1]
  Potency: inactive
[2]
  Potency: inactive
[3]
  Potency: inactive
[4]
  Potency: inactive
[5]
  Potency: inactive
[6]
  Potency: inactive
[7]
  Potency: inactive
[8]
  Potency: inactive
[9]
  Potency: inactive
[10]
  Potency: inactive

## C/C(=C(\CCOP(=O)(O)O)SC(=O)c1ccccc1)N(C=O)Cc1cnc(C)nc1N
[1]
  cytotoxicity: 4.51% [at 6.97 µM]
[2]
  cytotoxicity increase: -0.701% [at 6.97 µM]
[3]
  cytotoxicity increase: -3.85% [at 6.97 µM]
[4]
  activity change, negative = cytotoxic: 1.38% [at 6.97 µM]
[5]
  activity change, negative = cytotoxicity: 2.35% [at 6.97 µM]
[6]
  activity change, negative = cytotoxicity: 3.68% [at 6.97 µM]
[7]
  activity change: -2.42% [at 6.97 µM, stronger effect = higher value]
[8]
  activity change, negative = cytotoxicity: 4.53% [at 6.97 µM]
[9]
  cytotoxicity increase: 0.403% [at 6.97 µM]
[10]
  activity change, negative = cytotoxicity: -4.04% [at 8.39 µM]

## CC(C)Nc1ccc(NC(C)C)c2c1C(=O)c1ccccc1C2=O
[1]
  Potency: inactive
[2]
  Potency: 9.06 µM (active)
[3]
  Potency: inactive
[4]
  Potency: inactive
[5]
  Potency: inactive
[6]
  Potency: inactive
[7]
  Potency: inactive
[8]
  Potency: inactive
[9]
  Potency: inactive
[10]
  Potency: inactive

## COc1ccnc(CS(=O)c2nc3ccc(OC(F)F)cc3[nH]2)c1OC (stereo unspecified)
[1]
  Potency: inactive
[2]
  Potency: inactive
[3]
  Potency: inactive
[4]
  Potency: inactive
[5]
  Potency: inactive
[6]
  Potency: inactive
[7]
  Potency: inactive
[8]
  Potency: inactive
[9]
  Potency: inactive
[10]
  Potency: inactive

## Cc1c(N)cccc1[N+](=O)[O-]
[1]
  Potency: inactive
[2]
  Potency: inactive
[3]
  Potency: inactive
[4]
  Potency: inactive
[5]
  Potency: inactive
[6]
  Potency: inactive
[7]
  Potency: inactive
[8]
  Potency: inactive
[9]
  Potency: inactive
[10]
  Potency: inactive
